Data: PubChem BioAssay AID686978 (National Center for Advancing Translational Sciences (NCATS), 2013)
Screen size: about 420,000 compounds; about 64,000 (15%) were called active. Inconclusive results (about 27%) are left out. These entries were drawn from the full list. Unmarked numbers belong to inactive results. Calls follow the shape of the dose curve; as a rule, active = well fitted inhibition curve with a large enough effect; inconclusive = small, poorly fitted or top-dose-only effect; inactive = flat fitted curve, though single readings scatter.

assay: qHTS for Inhibitors of human tyrosyl-DNA phosphodiesterase 1 (TDP1): qHTS in cells in absence of CPT; details: DT40 Tdp1-/- hTDP1 cells, no CPT, ATP luminescence, 48 h; activity change, negative = growth inhibition: at 46.2 µM (top of the series); also: nearly all actives have a fitted effect of over 55% in size
How it was run: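 DT40 Tdp1-/-;hTDP1 cells, no CPT (DMSO vehicle only), 400 cells/well; compounds pin-transferred; ≥48 hr, 37 °C; CellTiter-Glo 30 min RT dark, luminescence read.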
% is scaled to controls: 0 for no effect and ±100 for the full control effect; potency is read from the fitted curve at half-maximal effect.

SMILES | activity change, negative = growth inhibition | Potency
CCOC(=O)c1ccc(NC(=O)CC2C(=O)N(c3cccc(OC)c3)C(=O)N2C2CCCCC2)cc1 (stereo not drawn) |  | 20.6 µM (active)
CCOC(=O)C1CCCN(C(=O)c2ccc3c(c2)sc2nc(-c4ccc(CC)cc4)cn23)C1 (stereo not drawn) |  | 5.17 µM (active)
OCCC1CN(Cc2cnc(-c3ccccc3)s2)CCN1CCc1ccccc1 (stereo not drawn) |  | 8.2 µM (active)
CC(C)C[C@H]1CN([C@@H](CC(C)C)CN2CCC[C@@H]2CN2C(=O)C(=O)NC[C@@H]2Cc2ccccc2)C(=O)C(=O)N1CCc1ccccc1 |  | 16.4 µM (active)
O=c1c2cc3c(=O)n(CC4CCCO4)c(=O)c3cc2c(=O)n1CC1CCCO1 (stereo not drawn) | -6.38% | 
COc1ccc(OC)c(CN2CCN(C(=O)CNC(=O)c3cc(C)cc(C)c3)CC2)c1 | -16.9% | 
CN(CCc1ccccc1)c1ccc([N+](=O)[O-])cn1 | 5.85% | 
Cc1ccc(S(=O)(=O)N2CC[C@H]3[C@@H](C2)C(=O)C[C@@H](c2ccccc2)N3S(=O)(=O)c2ccc(C)cc2)cc1 | -10.3% | 
O=C(c1[nH]ncc1-c1ccc(Cl)cc1)C1CO1 (stereo not drawn) |  | 4.61 µM (active)
N=c1c2c3c(sc2ncn1N)CCCCC3 | 19.2% | 
CSCCNC(=O)c1ccc2nc(Cc3ccccc3F)oc2c1 | -0.744% | 
O=C(Nc1ccccc1)OCc1cn(-c2ccc(Cl)cc2)nn1 | -27.2% | 
CCOCCCNC(=O)C(NC(=O)c1ccc(=O)[nH]c1)c1ccc(Cl)cc1 (stereo not drawn) | -14.6% | 
CCCC(C)C(=O)Nc1ccc(NC(C)=O)cc1 (stereo not drawn) | -14% | 
Cc1coc(C)c1C(=O)CC1(O)C(=O)N(C)c2ccc(Cl)cc21 (stereo not drawn) |  | inactive
O=C(N/N=C/c1ccc(O)cc1)/C(=C/c1ccc([N+](=O)[O-])cc1)NC(=O)c1ccccc1 | -11.1% | 
COC(=O)c1cccc([N+](=O)[O-])c1CS(=O)(=O)c1ccc(C)cc1 | 0.149% | 
Cc1ccccc1C(=O)N1CCC(C(=O)Nc2ccc(S(=O)(=O)N(C)C(C)C)cc2)CC1 |  | 20.6 µM (active)
CCOC(=O)c1cc(-c2ccc(F)cc2)n(CC(=O)NCc2ccccn2)c1C | -1.43% | 
CCOc1c2ccc(C(=O)NCc3ccc(OC(F)(F)F)cc3)cc2nn1C | -6.96% | 
O=C(O)CN1C(=O)CC(Cc2ccccc2)C1=O (stereo not drawn) | -0.391% | 
Cc1cccc(OCC(=O)N(Cc2ccc(C(C)C)cc2)Cc2ccco2)c1C |  | 20.6 µM (active)
O=C(NN=CC=Cc1ccccc1)C(O)C(O)C(=O)NN=CC=Cc1ccccc1 (stereo not drawn) | 2.13% | 
CCCCCCCCOC1OC(CO)C(O)C(O)C1NC(C)=O (stereo not drawn) | -3.29% | 
CNC(=S)Nc1ccc([N+](=O)[O-])cc1 | -24.8% | 
O=C(COC(=O)CSc1ccccc1)Nc1ccc(F)cc1F | -2.12% | 

SMILES | activity change, negative = growth inhibition | Potency
O=C(NCc1ccc2c(c1)OCO2)C(=O)NCC1OCCN1S(=O)(=O)c1ccc(F)cc1 (stereo not drawn) | -8.46% | 
Cc1cccc(CNS(=O)(=O)c2ccc(-c3cnc(C4CC4)o3)cc2)c1 |  | 16.4 µM (active)
O=C(CSc1nnc(-c2cnccn2)n1Cc1ccco1)c1ccc(Cl)c(Cl)c1 | -17.7% | 
Cc1nnc(CN(C)Cc2cn[nH]c2-c2ccc(-c3ccccc3)cc2)o1 | -6.06% | 
Cc1ccc(N2CC(C(=O)Nc3ccc(N(C)C)cc3)CC2=O)cc1Cl (stereo not drawn) | -9.28% | 
CCOc1c(Nc2cccc(Cl)c2)c(=O)c1=O | -14.5% | 
COc1cccc2c1C(=O)c1c(O)c3c(c(O)c1C2=O)CC(O)(C(C)=NNC(=O)c1ccc(Cl)c(Cl)c1)CC3OC1CC(N)C(O)C(C)O1 (stereo not drawn) |  | 0.164 µM (active)
COc1ccc(/C=N/Nc2nc3ccccc3o2)cc1OC | 8.23% | 
NNc1nnc(NN)c2ccccc12 | -1.45% | 
CCOc1ccccc1-c1cc(C(=O)N2CCOCC2)c2ccccc2n1 | 3.51% | 
COc1ccc(-c2c3c(=O)n(C)c(=O)n(C)c3cn2NC(C)=O)cc1 | 1.83% | 
Cc1cccc(NC(=S)N2CCCC(c3nc4ccccc4[nH]3)C2)c1 (stereo not drawn) | 7.85% | 
Cc1cc(C)c2c(c1)c(C)cc1nnc(SCC(=O)NCc3ccco3)n12 | -3.12% | 
CCCC(C(=O)NC1CCCC1)N(C(=O)Cn1nnc(-c2ccc(C)o2)n1)c1cccc(O)c1 (stereo not drawn) | -11.8% | 
CC(C)C(c1nnnn1CCc1ccccc1)N1CCN(C(=O)c2ccco2)CC1 (stereo not drawn) | -16% | 
CC1CCN(C(=O)c2ccc(CSc3ccc(Cl)cc3)cc2)CC1 |  | 16.4 µM (active)
Cc1ccc(-c2csc(SCC(=O)Nc3cc(C)on3)n2)cc1 | -27.8% | 
O=C(NC1CCCCC1)n1c(=O)oc2cc(S(=O)(=O)N3CCCCC3)ccc21 | -4.25% | 
O=C(N/N=C/c1ccsc1)c1cc(O)cc(O)c1 | -1.03% | 
CC(C)=CCC/C(C)=C/C(=O)O | 1.48% | 
COc1ccc(C(CC(=O)c2ccccc2)S(=O)(=O)c2ccccc2)cc1 (stereo not drawn) |  | 18.4 µM (active)
C[C@H](NC(=O)c1nc[nH]c1C(=O)NCC(=O)OC(C)(C)C)C(=O)OCc1ccccc1 | -28.9% | 
C=CCOC(=O)C1=C[C@@H](c2ccccc2)C[C@@H](OCc2ccc(CO)cc2)O1 | -21.2% | 
COc1ccc(C(=O)CN2C(=O)NC(C)(c3ccc(C)cc3)C2=O)cc1OC (stereo not drawn) | -4.31% | 
COc1ccc(OC)c(-c2c(=O)n(OCc3ccccc3Br)c3ccccc3[n+]2[O-])c1 |  | 23.1 µM (active)
CCN(CC(=O)Nc1cc(Cl)ccc1C)C(=O)Cn1c(=O)cnc2ccccc21 | 4.61% | 

SMILES | activity change, negative = growth inhibition | Potency
Cc1cc(C)c(OCCN2CC(C)OC(C)C2)c(Br)c1 (stereo not drawn) |  | 16.4 µM (active)
COc1cc(CC(=O)Nc2nc(-c3ccc(F)c(F)c3)cs2)cc(OC)c1OC |  | 5.8 µM (active)
CCCCn1nc(C(=O)OCC(=O)Nc2sccc2C(N)=O)c2ccccc2c1=O | -22.1% | 
Cc1ccc(Cn2nnc3c(=O)n(CC(=O)N4CCCCC4)cnc32)cc1 | -21.5% | 
O=C(O)C(O)[C@@](O)(Cc1ccc(O)cc1)C(=O)O (stereo partly drawn) | -5.46% | 
O=C(NC1CCCCC1)C1CC(=O)N(CCc2ccccc2)C1 (stereo not drawn) | 1.22% | 
Cc1ccc(-n2c(SCC(=O)NCc3ccc4c(c3)OCO4)nnc2-c2cccnc2)c(C)c1 | -26.4% | 
Cn1c(=O)c2c(-c3ccccc3Br)n(Cc3ccccc3)cc2n(C)c1=O |  | 18.4 µM (active)
O=C(N1CCCC1)C12CC3CC(C1)CC(C(=O)N1CCCC1)(C3)C2 | -19% | 
COc1ccc(NC(=O)c2sccc2SCC#N)cc1 | -7.74% | 
COC(=O)COc1cccc2c(=O)n(CC(=O)NCc3ccccc3)ccc12 |  | 2.06 µM (active)
Cc1ccc(N(C)C(=O)C2CCN(S(=O)(=O)c3ccc4c(c3)CCCN4C(=O)C3CCC3)CC2)cc1 |  | 16.4 µM (active)
Clc1ccc(CN2CCCCCC2)cc1Cl | 7.19% | 
COC(=O)/C(NC(C)=O)=C(\C)c1ccc(Cl)cc1 | -13.3% | 
Nc1nc(SCC(=O)NN(c2ccccc2)c2ccccc2)n[nH]1 | -12.2% | 
COc1cccc(-c2cnc3c(NC(C)=O)cc(-c4cc(F)ccc4OC)cn23)c1 |  | 23.1 µM (active)
COc1ccc(Cl)cc1C=CC=NNC(=O)c1ccncc1 | -17.1% | 
COc1cc(/C=C/C(=O)OCC(=O)N2CCOCC2)ccc1OCC#N | -18.8% | 
COc1cc(NC(=O)COC(=O)CSc2ccc3ccccc3c2)c(C)cc1[N+](=O)[O-] | -20.6% | 
Cc1c(CCC(=O)O)c(=O)oc2c(C)c(OCc3ccccc3Cl)ccc12 | -1.81% | 
Nc1nonc1-n1nnc(C(=O)N/N=C/c2c[nH]c3ccccc23)c1-c1ccccc1 | -12.4% | 
CCOc1ccc(S(=O)(=O)N2CCC(C(=O)OCc3ccc(OC)cc3)CC2)cc1 | -10.8% | 
CCCOC(=O)Nc1ccccc1C(N)=O | -26.5% | 
Clc1cccc(Cl)c1Cn1nnc(-c2cccs2)n1 | -4.91% | 
CC1O[C@H](OC2C(COC3OC(CO)C(O)[C@H](O)C3O)OC(OC3CC[C@]4(C)C(CC[C@@]5(C)[C@@H]4C=C[C@]46OC[C@@]7(CCC(C)(C)C[C@H]74)C(O)C[C@@]56C)C3(C)C)C(O)C2O)C(O)C(O)C1O (stereo partly drawn) | 7.51% | 
Cc1cccc(Nc2ccccc2C(=O)NCc2ccco2)c1C |  | 20.6 µM (active)

SMILES | activity change, negative = growth inhibition | Potency
CCOCCCNC(=O)c1c[nH]c2cc(C)ccc2c1=O | -26.3% | 
CC1COc2ccccc2N1C(=O)c1cccnc1Cl (stereo not drawn) | -1.42% | 
COC(=O)c1ccc(CNC(=O)Cn2cc(C)c(=O)[nH]c2=O)cc1 | -0.822% | 
Cn1c(SCC(=O)N2CCCc3ccccc32)nc2ccccc2c1=O |  | 9.2 µM (active)
COc1cccc(/C=C2/SC(=S)N(CC(=O)NC3C=CS(=O)(=O)C3)C2=O)c1 (stereo not drawn) | -21% | 
O=S(N1CCCCCC1)C12CC3CC(CC(C3)C1)C2 (stereo not drawn) | -28.1% | 
CCN1/C(=C\c2ccc3ccccc3[n+]2CC)Sc2cc(C)ccc21 |  | 0.184 µM (active)
COc1ccc(C(=O)COC(=O)c2nn(C)c(=O)c3ccccc23)c(OC)c1 | 5.24% | 
Cc1[nH]c(N)nc(=S)c1CCCNc1ccccc1 |  | 16.4 µM (active)
COc1ccc(CCNC(=O)CCCn2c(=O)c3ccccc3n(Cc3ccc(F)cc3Cl)c2=O)cc1OC | -1.95% | 
COc1cccc(NC(=O)C2(C)CCN2Cc2ccccc2Cl)c1 (stereo not drawn) |  | 25.9 µM (active)
COC(=O)N(C)C[C@@H]1OCc2cnnn2CCCC(=O)N([C@@H](C)CO)C[C@@H]1C | -12.9% | 
COc1cc(C(=O)N/C(=C\c2cn(C)c3ccccc23)C(=O)N2CCOCC2)cc(OC)c1OC | 21.5% | 
CCC1CCCCN1C(=O)CSc1nc2c(c(=O)n(C)c(=O)n2C)n1C (stereo not drawn) | -29.5% | 
CC(Sc1nnc(Cc2ccc([N+](=O)[O-])cc2)o1)C(N)=O (stereo not drawn) | -1.37% | 
COc1ccc(C)cc1NC(=O)CSc1cccc[n+]1[O-] | -5.31% | 
COc1ccc(Cc2nnc(N/N=C/c3ccccc3O)[nH]c2=O)cc1OC |  | 0.0206 µM (active)
CCn1c(SCC(=O)NC2CC2)nnc1-c1ccccc1OC | 23.2% | 
CC(C)C(=O)NCC(c1cccs1)S(=O)(=O)c1ccc(F)cc1 (stereo not drawn) | 11.1% | 
COc1ccc(NS(=O)(=O)c2ccc(C)c(C(=O)NNC(=O)c3csc(N4CCOCC4)n3)c2)cc1 | -14% | 
O=C(C1=C(O)C(=O)N(CCOCCO)C1c1ccccn1)c1cccs1 (stereo not drawn) | 0.178% | 
Cc1cc(C(=O)COC(=O)CNC(=O)c2ccc(F)cc2)c(C)n1Cc1ccco1 | -3.47% | 
COc1cccc(CNC(C)C(=O)Nc2ccc(S(=O)(=O)N3CCCC3)cc2)c1 (stereo not drawn) | -11.5% | 
COc1cccc(-c2nc(CS(=O)(=O)CC(=O)NCCc3ccc(OC)c(OC)c3)c(C)o2)c1 | -28.5% | 
O=C1CS(=O)CN1c1ccc(Oc2ccccc2)cc1 (stereo not drawn) | -20.1% | 
